pAkt inh: Akt phosphorylation inhibition. hit rate 0.32% among 360,000. Neuro2A IGF-stimulated pAkt S473 HTRF, 20 min; stronger effect = lower value. activity change, % for hits at 50 µM. AID 651550; in the data active = activity change below about -80%; inconclusive = mostly about -51% to -80%; also: % is scaled to controls: 0 for no effect and ±100 for the full control effect
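Neuro2A cells in DMEM with 0.5% FBS, overnight at 37 deg C, given compound at single 50 µM final, then IGF (6 nM final) for 20 min at 37 deg C. Lysed; phospho-Akt Ser473 by HTRF after 24 h, 665/615 ratio.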
CtBP-E1A inh: CtBP/E1A binding inhibition | hit rate 0.49% among 340,000 | AlphaScreen GST-E1A/His-CtBP binding, 1536-well; stronger effect = lower value | activity change, % (test concentration not listed); also: % is scaled to controls: 0 for no effect and ±100 for the full control effect
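AlphaScreen with 125 nM GST-E1A and 125 nM His-CtBP (5X stocks) in Tris pH 8.0, 300 mM NaCl, BSA, Tween 20, TCEP. Compounds preincubated 2 h at 37 deg C, then glutathione donor/nickel acceptor beads added for 1 h at 37 deg C in dark.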
RGS4 inhibitor: inhibitors of human regulator of G protein signaling 4. Transcreener GDP fluorescence polarization, RGS4-accelerated GTP hydrolysis. Potency, µM (highest dose often 114 µM), without a hit: at the top dose activity change, negative = inhibition, actives largely listed as inhibitors. hit rate 0.039% among 390,000; active = well fitted curve in the direction sought with a large enough effect; inconclusive = small, poorly fitted or top-dose-only effect, or another doubt; inactive = no such curve, though single readings can be large; an effect the other way counts as inactive or inconclusive; also: potency is read from the fitted curve at half-maximal effect; % is scaled to controls: 0 for no effect and ±100 for the full control effect; nearly all actives have a fitted effect of over 75% in size
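MLSMR compounds (23 nl, pin-transferred) preincubated 10 min at room temperature with a 500nM (2x) first reagent, then RGS4 at 900nM (2x) plus Transcreener GDP mix added; fluorescence polarization (620/688 nm) read before and after 90 min at 30 °C.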
Six1-Eya2 inh: inhibitors of human Six1/Eya2 interaction; AlphaScreen GST-Six1/His-Eya2 binding, biochemical; stronger effect = lower value; activity change, % (no concentration beside the values); hit rate 0.56% among 360,000; AID 651725; also: % is scaled to controls: 0 for no effect and ±100 for the full control effect
Target sequence (O00167 whole entry, looked up): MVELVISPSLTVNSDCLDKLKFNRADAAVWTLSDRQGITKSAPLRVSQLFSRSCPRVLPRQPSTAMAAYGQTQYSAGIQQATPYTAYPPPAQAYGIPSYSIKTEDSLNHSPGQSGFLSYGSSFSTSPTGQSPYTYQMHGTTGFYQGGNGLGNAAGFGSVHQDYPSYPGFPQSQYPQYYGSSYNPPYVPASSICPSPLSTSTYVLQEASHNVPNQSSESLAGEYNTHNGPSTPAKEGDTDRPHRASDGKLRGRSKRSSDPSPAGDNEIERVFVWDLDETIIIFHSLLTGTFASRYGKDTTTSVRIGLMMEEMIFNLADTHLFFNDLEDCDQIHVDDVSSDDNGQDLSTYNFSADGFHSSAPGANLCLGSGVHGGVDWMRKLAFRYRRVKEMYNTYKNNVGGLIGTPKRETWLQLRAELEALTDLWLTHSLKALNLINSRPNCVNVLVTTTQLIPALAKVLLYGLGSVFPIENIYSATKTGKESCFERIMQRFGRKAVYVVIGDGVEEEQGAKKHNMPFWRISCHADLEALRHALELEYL
Target sequence (Q15475 whole entry, looked up): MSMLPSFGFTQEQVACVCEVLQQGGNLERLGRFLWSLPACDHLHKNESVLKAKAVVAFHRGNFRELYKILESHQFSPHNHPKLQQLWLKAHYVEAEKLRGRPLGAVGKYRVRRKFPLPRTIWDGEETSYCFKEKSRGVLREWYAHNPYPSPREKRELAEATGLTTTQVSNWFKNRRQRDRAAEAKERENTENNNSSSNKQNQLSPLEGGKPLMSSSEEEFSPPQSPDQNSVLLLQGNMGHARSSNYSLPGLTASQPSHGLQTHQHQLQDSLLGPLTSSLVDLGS
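Six1/Eya2 binding was read as AlphaScreen signal after compounds were pinned into GST-Six1 plus His-tagged Eya2 (5X stock 250/500 nM) in pH 8.0 Tris/NaCl/TCEP buffer, beads added, then incubated 1 h, 37 C, dark.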
Glioma ERSR ind: ER stress response induction in glioma; U87-MG GRP78 promoter luciferase reporter, 16 h; Potency, µM, for the others: top-dose activation, actives largely listed as activators; hit rate 0.02% among 420,000; AID 602332; active = well fitted curve in the direction sought with a large enough effect; inconclusive = small, poorly fitted or top-dose-only effect, or another doubt; inactive = no such curve, though single readings can be large; an effect the other way counts as inactive or inconclusive; also: potency is read from the fitted curve at half-maximal effect; series mostly up to about 76 µM; % of control where 0% means no effect; nearly all actives have a fitted effect of over 35% in size
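Stably transfected U87-MG human glioma cells carrying a GRP78-based luminescent sensor were seeded at 1000 cells/well, pin-dosed with compounds and incubated 16 h. Luciferase reagent was then added, and end-point luminescence was read after 10 min at room temperature.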
* = called active by the depositor; i = inactive; u = inconclusive; x = not tested or not shown; ! = not confirmed by another sample; [ ] = remark or other dose. Only some compounds are listed: those with a hit (about 0.88% of all), similar ones and a draw of the others. Rule as the data show it, unless noted: active = activity change below about -65%; inconclusive = mostly about -30% to -63%; inactive = weaker than that.

SMILES	pAkt inh	CtBP-E1A inh	RGS4 inhibitor	Six1-Eya2 inh	Glioma ERSR ind
O=C(O)c1ccccc1NCc1ccco1	i	x	14.0%	-28.2	-6.7%
O=[N+]([O-])c1cc(Cl)c(O)c2ncccc12	i	-90.7*	-2.0%	-80.3*	-2.5%
Cc1cc(=O)oc2c3c(cc(OCC(=O)N4CCC[C@H]4C(=O)O)c12)OC(C)(C)CC3	i	u	-20.3%	-70.5*	-2.1%
Cc1ccc(C)c(NC(=O)CCC(=O)N/N=C/c2cc([N+](=O)[O-])ccc2O)c1	i	x	-49.9%	-85.7*	-4.5%
CSc1nc(N)n2nc(C(C)(C)C)cc2n1	i	-2.4	-45.4%	2.7	-3.3%
N#CC(=C(/N)Sc1ccccc1N)/C(C#N)=C(\N)Sc1ccccc1N	x	x	x	x	-0.8%
CC(C)CC(NC(=O)CNC(=O)C(Cc1ccc(O)cc1)NC(=O)C(CO)NC(=O)C(Cc1c[nH]c2ccccc12)NC(=O)C(Cc1cnc[nH]1)NC(=O)C1CCC(=O)N1)C(=O)NC(CCCN=C(N)N)C(=O)N1CCCC1C(=O)NCC(N)=O (stereo not given)	x	x	x	x	-3.5%
COc1ccc(CN2CCCC(n3cc(C(=O)N4CCCCC4)nn3)C2)c(OC)c1C (stereo not given)	x	x	x	x	-4.2%
O=C1OC2(c3ccc(O)cc3Oc3cc(O)ccc32)c2ccccc21	x	x	x	x	0.7%
COc1cccc(-n2c(SCC(=O)NCCC3=CCCCC3)nc3n[nH]c(C)c3c2=N)c1	i	-70.0*	-12.9%[11.4 µM]	-79.0*	-3.2%
COc1cc(C=NO)nc(-c2ccccn2)c1	i	2.9	-14.4%	-92.2*	-3.8%
COC(=O)c1c(OCc2cccnc2)cc(=O)n2c1CCN(C(=O)c1c3c(nn1C)CCCC3)CC2	x	x	x	x	2.1%
COc1ccc2[nH]c(=O)c(CN(Cc3ccco3)C(c3nnnn3Cc3ccccc3)C(C)C)cc2c1 (stereo not given)	-105.5%*	-3.3	-14.2%	-14.8	-3.5%
COc1cccc(C(=O)Nc2cccc(C(=O)NC3=NN(c4c(Cl)cc(Cl)cc4Cl)C(=O)C3)c2)c1	i	-80.5*	23.0%	-70.9*	-4.2%
O=[N+]([O-])c1ccc(/C=N/Nc2nc(NCc3ccccc3)nc(N3CCOCC3)n2)cc1	i	x	-34.4%[56.9 µM]	1.0	-0.6%
COc1cc(/C=C/[N+](=O)[O-])ccc1OCc1cccc(C(=O)O)c1	i	2.2	u	-76.4*	-14.4%
Cc1oc(-c2cccc(NC(=O)C3CCCN(C)C3)c2)nc1CNC(=O)c1coc2c1C(=O)CCC2 (stereo not given)	x	x	x	x	-5.8%
COc1cccc(NC2=C(NCCO)C(=O)c3ccccc3C2=O)c1	i	u	24.0%	u	-1.3%
COc1cccc(CNc2ccc3nc(-c4ccc(N)cc4)c(OC)n3n2)c1	x	x	37.7µM*!	x	-2.5%
Cc1ccccc1NC(=O)CCC(=O)N/N=C/c1cc([N+](=O)[O-])ccc1O	i	-88.1*	8.4%	-79.3*	-7.4%
COc1ccc(N2CCC(CNC(=O)Nc3ccccc3)C2)cc1 (stereo not given)	i	u	-41.4%	u	-1.2%
COc1cccc(CNC(=O)c2c[nH]n3c(=O)c(Cl)c(C)nc23)c1	i	-75.8*	-1.7%	-83.7*	-2.6%
NC(=O)CC12CC3CC(C1)CC(CC(N)=O)(C3)C2	-82.1%*	4.4	5.8%	0.6	-2.9%
c1ccc2sc(-c3ccc4c(c3)OCO4)nc2c1	-111.5%*	28.2	18.7%	42.3	-11.8%
COC1=C(Nc2ccc(O)cc2)C(=O)c2ccccc2C1=O	i	u	-17.0%	u	1.4%
SMILES	pAkt inh	CtBP-E1A inh	RGS4 inhibitor	Six1-Eya2 inh	Glioma ERSR ind
c1ccc(-c2cnc(-c3ccccc3)nn2)cc1	i	0.0	7.7%	4.8	-5.5%
O=Nc1ccc(O)c2ncccc12	i	x	13.0%	-89.0*	-11.8%
CCOc1cc(C=NNC(=O)c2cccc(S(=O)(=O)N3CCCC3)c2)ccc1O	i	x	-2.3%	-66.5*	-3.5%
Cc1cccc(-n2cnc(C(=O)NNC(=S)Nc3ccc(Cl)cc3)c2)n1	i	-88.4*	u	-90.5*	-2.8%
CC(=O)NC(Cc1ccccc1)Cc1ccccc1	i	-6.7	25.0%	-17.2	-2.2%
COC(=O)c1ccc(CNC(=O)CSc2nnc(COc3ccccc3)n2C)o1	-109.9%*	1.4	18.0%	-6.3	-2.7%
COc1ccc(C(=O)N2CCC3(CC2)c2ccccc2[C@@H](NC(=O)c2ccccn2)[C@@H]3OC)c(O)c1	x	x	x	x	-5.0%
CN1CC[C@H](c2c(O)cc(O)c3c(=O)cc(-c4ccccc4Cl)oc23)[C@@H](O)C1	x	x	38.3%	x	-3.9%
C/C(=N\Nc1ccc2nncn2n1)c1ccco1	i	-19.1	16.8%	-9.5	-4.9%
CCN1CCN(C(c2ccc(C(F)(F)F)cc2)c2ccc3cccnc3c2O)CC1 (stereo not given)	i	-1.0	u	-86.0*	-10.1%
O=C(CN(Cc1ccccc1)S(=O)(=O)c1ccc2c(c1)OCCO2)N/N=C/c1ccc(F)cc1	i	1.5	27.0%	-27.0	-0.2%
O=C(N/N=C/c1cc([N+](=O)[O-])ccc1O)C(O)(c1ccccc1)c1ccccc1	i	u	13.7%[56.9 µM]	u	-2.5%
Cc1cc2c(c(=O)n1CCc1ccccc1)C(c1ccco1)C(C#N)=C(N)O2 (stereo not given)	i	-2.1	2.8%	0.1	2.0%
O=S1(=O)N=C(N(CCO)/N=C/c2ccc(Br)cc2)c2ccccc21	i	u	14.6%	u	-4.0%
Cc1ncc2c(c1CNC(=O)c1ccccc1F)CCN(C(=O)c1[nH]c3ccc(Cl)cc3c1C)C2	x	x	x	x	-3.9%
O=C(Nc1nccs1)c1nc[nH]c1C(=O)N1CCN(c2ccccc2)CC1	i	-71.0*	-17.5%	-77.7*	-2.3%
O=C(CN1CCOCC1)N/N=C/c1ccco1	i	-4.9	4.2%	-5.1	-2.0%
Cn1c(=N)c(S(=O)(=O)c2ccccc2)cc2c(=O)n3ccccc3nc21	i	-69.5*	3.2%	u	-1.2%
O=C(N/N=C/c1ccc(OC(=O)c2ccccc2Cl)cc1)c1ccccn1	i	1.4	-20.8%	-7.7	-2.8%
C1=C/C(=C2/C=Cc3ccccc32)c2ccccc2N1	x	x	x	x	-5.2%
O=C(CSc1cccc2cccnc12)N1CCCC1	i	-91.4*	-40.4%[11.4 µM]	-93.3*	2.1%
Cc1cc(C)n(-c2cccc(C(=O)NCC3Cc4cccc(-c5cccnc5)c4O3)c2)n1 (stereo not given)	x	x	x	x	-2.3%
O=c1[nH]c(=O)c2nnc(N/N=C\c3ccc(O)cc3)nc2[nH]1	i	-65.2*	-25.4%	-75.4*	4.3%
COc1ccc(/C=N/Nc2nn3cnnc3c3ccccc23)cc1	i	-74.1*	-10.7%	u	-1.7%
c1ccc(-c2cnc(-c3ccccn3)nn2)cc1	i	-85.7*	12.5%	-90.9*	-6.5%
Cc1ccc(-c2nnc(SC(C)C(=O)NCc3ccco3)n2C)cc1 (stereo not given)	x	x	x	x	-3.9%
Cc1ccc(C(=O)NC(=S)c2c(C)cc3ccccn23)cc1	i	-21.5	x	-75.9*	1.1%
CCC1S/C(=C(\C#N)C(=O)NCc2ccco2)N(c2ccc(F)cc2)C1=O (stereo not given)	i	4.3	-18.8%	-4.3	-4.9%

From PubChem BioAssay
